# In PubChem BioAssay AID1021 (Emory University Molecular Libraries Screening Center, 2008):
# Values joined by “and” are separate entries in the source; they are usually repeats but may differ in a detail not shown here. Equal values may be shown once. The whole screen tested about 220,000 compounds, of which about 2,100 (0.95%) were called active. The sample holds actives, similar compounds and a random draw of the others, so the mix is not that of the screen.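 The calls were made as follows: active = compounds that cut the binding signal by more than half at the single screening dose; inactive = the rest.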 Some structures have more than one record in an assay (separate samples or runs), and their calls can disagree.
# Biological target: Induced myeloid leukemia cell differentiation protein Mcl-1 (Homo sapiens) (UniProt Q07820)
# Sequence (Q07820 whole entry, looked up): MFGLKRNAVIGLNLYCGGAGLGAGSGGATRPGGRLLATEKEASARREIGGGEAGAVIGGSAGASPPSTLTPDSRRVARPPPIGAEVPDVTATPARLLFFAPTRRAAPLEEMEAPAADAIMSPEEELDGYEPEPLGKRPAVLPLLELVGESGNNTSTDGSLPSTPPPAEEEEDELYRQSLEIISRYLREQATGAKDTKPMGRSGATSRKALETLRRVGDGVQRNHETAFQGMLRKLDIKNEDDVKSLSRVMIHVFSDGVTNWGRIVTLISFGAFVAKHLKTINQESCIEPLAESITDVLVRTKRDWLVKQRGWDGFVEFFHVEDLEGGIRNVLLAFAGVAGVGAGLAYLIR
# Assay: Mcl-1/Bid binding inhibitors, primary screen, biochemical, TR-FRET, 1536-well (AID 1021);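 also: His-tagged Mcl-1 with europium anti-His antibody binding Bid BH3 peptide; 0% = Mcl-1 plus peptide wells and 100% = peptide-only wells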
# Details: TR-FRET Mcl-1/Bid-Dy647 peptide binding, at 21.7 µM, stronger effect = higher value
row,Structure (SMILES),inhibition
1,CCC(=O)/C=C1\Sc2ccccc2N1CC,-12.9% (inactive)
2,CCCCCCCCCCCCC(NC(C)=O)(C(=O)OCC)C(=O)OCC,1.76% (inactive)
3,O=C(NCCc1ccccn1)c1cccnc1Oc1ccc(Cl)cc1,-2.11% (inactive)
4,COc1ccc(OC)c(Nc2nc3ccccc3n3cnnc23)c1,-7.62% (inactive)
5,CC1CN(S(=O)(=O)c2ccccc2)C(C)CN1S(=O)(=O)c1ccccc1 (stereo not given),-4.73% (inactive)
6,COc1ccc(CN2CCn3ncc(C(=O)Nc4ccc(Cl)cc4Cl)c3C2=O)cc1,32% (inactive)
7,O=[N+]([O-])c1ccc(N2CCSCC2)cc1O,-15.7% (inactive)
8,Cc1ccc2c(c1)C1CN(C)CCC1N2C(=S)Nc1ccc(OC(F)F)cc1 (stereo not given),-15.3% (inactive)
9,FC(F)(F)c1cccc(N/N=C/c2ccccc2)c1,93.7% (active)
10,O=C(O)c1ccc(NS(=O)(=O)c2cccc3nsnc23)cc1,101% (active)
11,CCC(C)(C)NC(=O)C1c2ccccc2Oc2ccccc21,-5.83% (inactive)
12,O=C(CN1CCN(Cc2ccccc2)CC1)NC(c1ccccc1)c1ccccc1,26.9% (inactive)
13,COc1ccccc1C(=O)Nc1ccc(OCc2nnc3c4ccccc4c(C)nn23)cc1,59.8% (active)
14,c1ccc2sc(NN=C3CCCC3)nc2c1,-7.33% (inactive)
15,COc1ccc(NC(=O)CCN2C(=O)/C(=C/c3ccc4c(c3)OCO4)SC2=S)cc1,-17% (inactive)
16,CCCCN1Cc2c(nc3cc(-c4ccccc4)[nH]n3c2=O)C1=O,-37.8% (inactive)
17,CS(=O)(=O)c1ccc2nc(NC(=O)c3ccc(N4CCCC4=O)cc3)sc2c1,-53.4% (inactive)
18,O=C(O/N=C(/c1ccccc1)c1ccncc1)c1ccccc1[N+](=O)[O-],-11.8% (inactive)
19,Cc1c(/C=N/N2C(=O)C3C4C=CC(C4)C3C2=O)c2ccccc2n1C (stereo not given),59.1% (active)
20,O=C(CS(=O)(=O)c1ccc(C(F)(F)F)cn1)NNC(=O)c1ccccc1,-2.12% (inactive)

row,Structure (SMILES),inhibition
1,NC(=O)c1ccc(NC(=O)COC(=O)C(Cc2ccccc2)NC(=O)c2ccccc2)cc1 (stereo not given),-18.9% (inactive)
2,O=C(CN1CCCC1)N1CCN(c2ccccc2)CC1,-53.9% (inactive)
3,COC(OC)c1ccnc(SCc2ccccc2Cl)n1,-7.91% (inactive)
4,CN(C)CCCO/N=C(\c1ccccc1)c1ccncc1,54.2% (active)
5,CCS(=O)(=O)c1ccc2c(c1)N(S(=O)(=O)c1ccccc1)CC(C(=O)O)O2 (stereo not given),52.3% (active)
6,COC(=O)CCCC1=CC2=C(c3ccccc3)C(=O)C(C)(OC(=O)C3CCCC3)C(=O)C2=CN1c1ccc(OC)cc1 (stereo not given),-60.4% (inactive)
7,Cc1nccc(-c2ccc(-n3c(C)ccc3C)cc2)n1,6.3% (inactive)
8,COc1ccc(CNC2CCCCC2)cc1,64.1% (active)
9,O=C(Cn1nnc(-c2ccccc2)n1)N/N=C/c1ccc(-c2ccc(Cl)cc2)o1,61% (active)
10,O=S(=O)(c1ccccc1)N(CC(O)CN1CCCCC1)c1ccccc1 (stereo not given),-28.8% (inactive)
11,COc1cc(CNC2CCCCC2)c(Br)cc1OC1CCCC1,-29.9% (inactive)
12,Cn1c(=O)n(C)c2cc(C(=O)Nc3ccc4c(c3)OCO4)ccc21,-32.5% (inactive)
13,CCOC(=O)N/N=C1\CC(C)S(=O)(=O)c2ccc(Cl)cc21 (stereo not given),-6.47% (inactive)
14,CN(C)/C=C(/C(=O)c1ccccc1Cl)S(C)(=O)=O,-0.7% (inactive)
15,COC(=O)N(NC(=O)C(O)(C(C)C)C(C)C)c1ccccc1,-9.27% (inactive)
16,CCOC(=O)/C(C#N)=C/c1cn(CCC(=O)O)nc1-c1ccc(Br)cc1,39.2% (inactive)
17,C=CCSC(CC)(CC)C(N)=O,-11% (inactive)
18,Cc1noc(C)c1S(=O)(=O)Nc1ccc(C(=O)N2CCN(c3ccc(F)cc3)CC2)cc1,-10.6% (inactive)
19,Nc1nnnn1CC(=O)N/N=C/c1ccc(-c2cccc(Cl)c2)o1,-8.79% (inactive)
20,O=C(Cn1c[n+](CC(=O)c2ccc([N+](=O)[O-])cc2)cn1)c1ccc([N+](=O)[O-])cc1,-21.7% (inactive) and -16.6% (inactive)

row,Structure (SMILES),inhibition
1,CC(C)n1c(=S)[nH]c2cc(C(F)(F)F)ccc21,-33.7% (inactive)
2,COc1cccc(NC(=O)C2c3cc(OC)c(OC)cc3C(=O)N(C)C2c2cccnc2)c1 (stereo not given),84.2% (active)
3,CCN(CC)c1ccc(S(=O)(=O)N2CCOCC2)cc1NC(=O)CSc1cccc[n+]1[O-],-69% (inactive)
4,Cc1ccc(C)c(SCc2nc3sc(C(=O)O)c(C)c3c(=O)[nH]2)c1,-24.1% (inactive)
5,CC(=O)c1nnn(-c2ccc(Cl)cc2C#N)c1C,1.84% (inactive)
6,O=[N+]([O-])C(=c1ccc2c(c1)N1C3=C(CCCC3)CC3CCCCC31N=2)[N+](=O)[O-] (stereo not given),78.9% (active)
7,COc1ccccc1Cn1c(CO)nc2ccccc21,-24.8% (inactive)
8,Cc1ccc(-c2nc3ccccc3[nH]c2=O)cc1,-0.25% (inactive)
9,COc1ccc(CCN(C)C(=O)C2CCCN(Cc3ccc(OC)c(OC)c3)C2)cc1OC (stereo not given),-22.7% (inactive) and 54.1% (active)
10,CCOC(=O)N1CCN(C(=O)c2ccc(S(=O)(=O)c3ccc(C)cc3)c(NC(C)=O)c2)CC1,-11.4% (inactive)
11,O=C(Oc1cccnc1)c1cc2ccccc2oc1=O,19.8% (inactive)
12,CCS(=O)(=O)c1ccc(C(=O)NC)c(Cl)c1Cl,-26.1% (inactive)
13,Cc1cccc(NC(=S)NC23CN4CN(CN(C4)C2)C3)c1,-75.3% (inactive)
14,Clc1ccc(C[n+]2cc(-c3ccc(Cl)cc3)n3c2CCC3)cc1,-1.66% (inactive)
15,Nc1nnc(SCC(=O)NC2CCCc3ccccc32)s1 (stereo not given),-21.1% (inactive)
16,COc1ccc2nc(NC(=O)NC3CCCCC3)sc2c1,-6.76% (inactive)
17,COc1ccc(CN2CCCC(C(=O)c3ccc(Cl)cc3)C2)cc1Cn1cncn1 (stereo not given),-25.6% (inactive)
18,O=[N+]([O-])c1cccc(-c2nnc3c4ccccc4c4ccccc4n23)c1,52.9% (active)
19,S=C(NNC(=S)NC1CC2C=CC1C2)NC1CC2C=CC1C2 (stereo not given),-96.2% (inactive)
20,CC(C)n1c(=O)[nH]c2cc(C(=O)Nc3ccccc3)ccc21,-10.9% (inactive)
